Data as given in the supplement of paper PMC3545927.
The list shows a part of the results. No count for the full screen is at hand.

Target: furin, P09958
Experiment: furin cleavage Z-score vs untreated control; higher = more cleavage, active = 3.5 or more, inactive = 1 or less, 8 variable residues between constant flanks
Procedure, shortened: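 Read counts from sequencing released DNA gave abundance for each bead-bound 8-mer peptide–cDNA fusion cut by purified furin over 7.5, 15 or 30 min. The cleavage Z-score compares log counts with furin-free reactions after lowess adjustment and median absolute deviation scaling.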
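Note: purified furin at 1:10 enzyme:substrate in 50 mM HEPES pH 7.5.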

furin, P09958, sequence (P09958 whole entry): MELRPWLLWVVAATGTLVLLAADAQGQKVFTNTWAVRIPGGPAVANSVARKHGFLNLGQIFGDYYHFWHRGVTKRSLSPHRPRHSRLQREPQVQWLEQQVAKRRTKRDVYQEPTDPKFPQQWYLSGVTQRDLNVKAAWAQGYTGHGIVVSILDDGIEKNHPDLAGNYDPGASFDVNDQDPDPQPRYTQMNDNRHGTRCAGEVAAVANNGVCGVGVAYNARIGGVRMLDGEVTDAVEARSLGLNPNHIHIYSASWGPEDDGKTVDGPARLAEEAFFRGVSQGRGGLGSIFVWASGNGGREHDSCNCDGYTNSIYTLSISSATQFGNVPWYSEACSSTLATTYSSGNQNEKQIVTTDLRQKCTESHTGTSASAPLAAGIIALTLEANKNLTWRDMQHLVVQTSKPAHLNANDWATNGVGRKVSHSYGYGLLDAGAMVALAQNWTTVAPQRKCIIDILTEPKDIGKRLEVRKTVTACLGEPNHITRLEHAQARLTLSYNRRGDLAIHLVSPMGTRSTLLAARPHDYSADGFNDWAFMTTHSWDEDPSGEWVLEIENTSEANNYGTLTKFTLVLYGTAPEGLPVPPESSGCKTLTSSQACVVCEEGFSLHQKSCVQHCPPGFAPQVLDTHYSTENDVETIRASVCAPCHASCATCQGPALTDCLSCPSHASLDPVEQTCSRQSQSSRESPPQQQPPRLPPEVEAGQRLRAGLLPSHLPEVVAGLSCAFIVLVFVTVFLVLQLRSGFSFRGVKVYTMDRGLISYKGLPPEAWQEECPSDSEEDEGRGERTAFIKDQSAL

Row | Sequence | furin cleavage Z-score (7.5 min) | furin cleavage Z-score (15 min) | furin cleavage Z-score (30 min)
1 | CAKCPCQVPSAGNASASA [HC1216] | 0.69 (inactive) | 0.244 (inactive) | -0.458 (inactive)
2 | CALRLRGPRAAGNASASA [FS-943] | 4.69 (active) | 3.33 | 3.8 (active)
3 | CALRPRQRRAAGNASASA [FS-360] | 7.42 (active) | 7.73 (active) | 6.07 (active)
4 | CAQRQRAKRNAGNASASA [FS-1252] | 13.8 (active) | 13.3 (active) | 10.1 (active)
5 | CALDPQARVAAGNASASA [HC1493] | -1.42 (inactive) | -2.18 (inactive) | -0.348 (inactive)
6 | CAKCPRQRRAAGNASASA [FS-445] | 7.55 (active) | 6.15 (active) | 7.23 (active)
7 | CAQRQKKVTFAGNASASA [HC1394] | 1.32 | -2.05 (inactive) | -3.25 (inactive)
8 | CALTPLRDWAAGNASASA [HC637] | -0.181 (inactive) | 1.58 | -0.616 (inactive)
9 | CALRWRQRRAAGNASASA [FS-272] | 3.83 (active) | 4.93 (active) | 3.79 (active)
10 | CAKIPRFRRIAGNASASA [FS-449] | 0.2 (inactive) | 0.191 (inactive) | 2.93
11 | CAISGIQYLAAGNASASA [HC1045] | -1.05 (inactive) | 0.557 (inactive) | -1.83 (inactive)
12 | CAPRARCRRAAGNASASA [FS-138] | 8.91 (active) | 10.2 (active) | 7.25 (active)
13 | CARRPEGRTWAGNASASA [HC195] | -0.89 (inactive) | 0.845 (inactive) | -0.916 (inactive)
14 | CAARAACRAAAGNASASA [HC1520] | -1.54 (inactive) | -0.427 (inactive) | -0.259 (inactive)
15 | CAISPRQRRAAGNASASA [FS-543] | 7.77 (active) | 6.99 (active) | 6.1 (active)
16 | CALRPRFRREAGNASASA [FS-614] | 10 (active) | 8.78 (active) | 6.07 (active)
17 | CASVWKDLLEAGNASASA [HC1431] | -0.463 (inactive) | 0.374 (inactive) | -0.00259 (inactive)
18 | CASSLTVTQLAGNASASA [HC1135] | 0.41 (inactive) | -0.51 (inactive) | -0.191 (inactive)
19 | CADVAVLTSMAGNASASA [HC1244] | 0.796 (inactive) | 0.438 (inactive) | -0.848 (inactive)
20 | CASVPCSAHLAGNASASA [HC2490] | 0.673 (inactive) | 0.436 (inactive) | 1.54
21 | CAASQLSAPSAGNASASA [HC1262] | 0.172 (inactive) | 0.594 (inactive) | 2.91
22 | CATTPCNGSWAGNASASA [HC78] | -0.41 (inactive) | 0.152 (inactive) | 0.215 (inactive)

Row | Sequence | furin cleavage Z-score (7.5 min) | furin cleavage Z-score (15 min) | furin cleavage Z-score (30 min)
23 | CARYISWCLWAGNASASA [HC579] | -0.0545 (inactive) | 0.138 (inactive) | 0.846 (inactive)
24 | CAEVVTSTWPAGNASASA [HC2259] | -1.41 (inactive) | -0.126 (inactive) | 0.24 (inactive)
25 | CAQRQRQRRAAGNASASA [FS-1253] | 8.09 (active) | 6.53 (active) | 6.09 (active)
26 | CALAQRQRRIAGNASASA [FS-347] | 0.264 (inactive) | -0.423 (inactive) | 0.578 (inactive)
27 | CARPQPQRRAAGNASASA [FS-86] | 2.58 | 5.58 (active) | 5.07 (active)
28 | CARLKRRLVPAGNASASA [FS-2708] | 2.61 | 4.61 (active) | 5.01 (active)
29 | CARLKRRVKSAGNASASA [FS-2351] | 4.89 (active) | 6 (active) | 4.82 (active)
30 | CARLKKKVKQAGNASASA [FS-3196] | -1.36 (inactive) | -0.919 (inactive) | 0.354 (inactive)
31 | CAKVCCSMSYAGNASASA [HC1994] | 1.97 | 0.312 (inactive) | 0.855 (inactive)
32 | CARFDRQIFIAGNASASA [FS-2012] | -0.31 (inactive) | -0.173 (inactive) | -0.368 (inactive)
33 | CARSRRGLFAAGNASASA [FS-2816] | 2.59 | 2.97 | 6.66 (active)
34 | CARLRRGLAAAGNASASA [FS-1908] | 0.841 (inactive) | 1.22 | 1.44
35 | CARSRRGIFIAGNASASA [FS-2312] | 1.57 | 2.13 | 4.7 (active)
36 | CAREKRGWTMAGNASASA [FS-2549] | 0.613 (inactive) | 1.51 | 2.06
37 | CAREKRFTFVAGNASASA [FS-1694] | -0.942 (inactive) | 0.437 (inactive) | 3.16
38 | CAREKRFCTGAGNASASA [FS-2329] | 2.75 | 4.22 (active) | 4.58 (active)
39 | CAREKRGLFGAGNASASA [FU1] | 0.425 (inactive) | 4.29 (active) | 0.496 (inactive)
40 | CAREKRGPSGAGNASASA [FS-3153] | 0.65 (inactive) | -0.112 (inactive) | 0.123 (inactive)
41 | CAVVCCSMEYAGNASASA [HC2072] | -2.66 (inactive) | 0.354 (inactive) | 1.04
42 | CAGGRHLIFCAGNASASA [HC854] | -0.514 (inactive) | -0.469 (inactive) | -1.05 (inactive)
43 | CAKQSGENLPAGNASASA [HC949] | 0.51 (inactive) | -0.215 (inactive) | -0.135 (inactive)
